JMJD2E inh: blocks human JMJD2E demethylase activity | Potency, µM (series often up to 57.1 µM), inactives show at the highest dose activity change, negative = inhibition, usual class: inhibitors | AID 2147 | B2RXH2 | 1.6% of 230,000 active | JMJD2E catalytic domain, FDH-coupled NADH fluorescence (FDH is formaldehyde dehydrogenase);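 further: 0% = wells with enzyme and -100% = buffer wells without enzyme; nearly all actives have a fitted effect of over 50% in size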
HTT ATP protect: Huntington cell model cytoprotection by ATP luminescence. PC12 HTT-Q103 induced, cytoprotection, ATP luminescence, 40 h. Potency, µM (series often up to 56.4 µM), for inactives: cytoprotection (ATP increase), actives largely listed as activators. 0.14% of 230,000 active; active means well fitted curve in the direction sought with a large enough effect; inconclusive means small, poorly fitted or top-dose-only effect, or another doubt; inactive means no such curve, though single readings can be large; an effect the other way counts as inactive or inconclusive; further: % of control where 0% means no effect; nearly all actives have a fitted effect of over 45% in size
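Cells were plated at 1500 per well in phenol red-free DMEM with 5% equine and 5% calf serum. Tebufenozide (100 nM final) and compounds were added, then ATPlite reagent, and luminescence was read.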
ALDH1A1 block: inhibitors of human aldehyde dehydrogenase 1A1; P00352; Potency, µM (titrated, usually from 75.3 µM), for inactives: at the top dose activity, negative = inhibition, hits mostly inhibitors; 7.3% of 220,000 active; Purified ALDH1A1, NADH fluorescence, propionaldehyde substrate;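 further: plate controls were no enzyme wells and a reference inhibitor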
HttQ103 aggreg: reduces HttQ103-GFP aggregates in PC12 cells. PC12 HttQ103-GFP aggregates, Acumen cytometry, 40 h. Potency, µM (series often up to 46.1 µM), for inactives: top-dose activity change, negative = inhibition, most hits filed as inhibitors. 1.1% of 220,000 active; active means well fitted curve in the direction sought with a large enough effect; inconclusive means small, poorly fitted or top-dose-only effect, or another doubt; inactive means no such curve, though single readings can be large; an effect the other way counts as inactive or inconclusive; further: on the % scale 0 is the no-effect control and ±100 the full control effect; nearly all actives have a fitted effect of over 60% in size
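PC12/HTTQ103-GFP, ecdysone-inducible; teb 100 nM; cpd qHTS titration; GFP aggregates read on laser cytometer, Ex 488/Em 500-530 nm.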
HPGD block: inhibitors of human 15-hydroxyprostaglandin dehydrogenase (HPGD); 4.3% of 150,000 active; Potency, µM, inactives show at the highest dose activity change, negative = inhibition, hits mostly inhibitors; purified HPGD, NADH fluorescence kinetic, PGE2 substrate; further: on the % scale 0 is the no-effect control and ±100 the full control effect
Target sequence (P15428 whole entry, looked up): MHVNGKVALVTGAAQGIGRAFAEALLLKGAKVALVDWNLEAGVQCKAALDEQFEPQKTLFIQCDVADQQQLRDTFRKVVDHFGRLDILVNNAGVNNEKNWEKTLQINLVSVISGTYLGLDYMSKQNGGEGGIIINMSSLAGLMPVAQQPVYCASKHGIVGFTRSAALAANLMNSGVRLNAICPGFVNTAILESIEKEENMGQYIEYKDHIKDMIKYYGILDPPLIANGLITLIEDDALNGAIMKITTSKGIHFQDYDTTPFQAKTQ
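NADH formation kinetics: reaction with 30 uM PGE2 and 1 mM NAD+ (final), 20 nM enzyme, Tris-HCl pH 8 with Tween 20, after 15 min compound preincubation at room temperature. Fluorescence change, last versus first of five reads.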
Lamin A splicing: changes lamin A minigene splicing in HeLa cells | 0.01% of 200,000 active | HeLa LMNA splicing GFP/RFP minigene ratio, 48 h | Potency, µM (titrated, usually from 46.1 µM), for the others: at the top dose ratio change, negative = inhibition, actives largely listed as inhibitors; active means well fitted inhibition curve with a large enough effect in the signal ratio, with a control signal flat, not every such curve was filed as active; inconclusive means small, poorly fitted or top-dose-only effect, or effect the other way, or a change in a side signal; the % refers to the signal ratio; further: on the % scale 0 is the no-effect control and ±100 the full control effect
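Read-out is the ratio of GFP to DsRed2 object intensity, acquired by 488 nm laser-scanning cytometry on HeLa lamin A-EGFP minigene reporter cells. Compound incubation 48 hrs at 37 °C in Opti-MEM with 2% FBS; DMSO 0.5% final.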
The depositor's hits bear a star; ? = inconclusive; nt = no result given; [ ] = another dose, or the depositor's remark. The list is not random: actives were taken first. Their share in the collection is about 9.2%. Unless noted, the call rests on the fitted dose curve; in most records, active means well fitted inhibition curve with a large enough effect (not every such curve was filed as active); inconclusive means small, poorly fitted or top-dose-only effect, or another doubt; inactive means no such curve, though single readings can be large or run the other way. Potency means the concentration at half of the fitted maximal effect.

SMILES | JMJD2E inh | HTT ATP protect | ALDH1A1 block | HttQ103 aggreg | HPGD block | Lamin A splicing
COc1ccc(C(=O)NC(=S)NCc2ccc(-c3nc4ccccc4o3)cc2)cc1OC | 5% | -13% | 5µM* | 36% | -21% | 15%
COc1ccc(NS(=O)(=O)c2cccc(C(=O)NNC(=O)c3cc(C)oc3C)c2)cc1 | 6% | 4%[10 µM] | -5% | 5% | -7% | -5%
Cc1cccc(C(=O)NC(=S)NNC(=O)COc2ccc(Cl)cc2)c1 | 5% | -69% | 9.5µM* | -14% | nt | ?
O=C(O)c1cccc(OCCO)c1 | nt | -3%[10 µM] | -6%[13.5 µM] | nt | -14% | nt
O=C(c1ccc(Cl)nc1)c1cccs1 | -5% | -3%[10 µM] | nt | -10%[9.22 µM] | nt | nt
O=C(COC(=O)c1cccnc1Cl)c1ccc(OC(F)F)cc1 | 6% | -21% | 5% | 4% | nt | 5%[9.22 µM]
O=C(Nc1ccccc1)c1ccc(N2CCN(c3ccccc3)CC2)c(S(=O)(=O)N2CCOCC2)c1 | ? | -25% | ? | 4%[9.22 µM] | ? | -7%
CCc1oc2ccccc2c1C(=O)c1cc(I)c(O)c(I)c1 | nt | 28% | nt | 12% | nt | ?
COc1ccc(C(=O)OCCNC(=O)c2c(Cl)nc3ccccn23)cc1 | 7% | -14%[10 µM] | 0% | 10% | 25µM* | 1%
COc1cccc(OC)c1C(=O)NC(=S)Nc1ccc2c(c1)C(=O)N(C)C2=O | -3% | 3%[10 µM] | -16% | 10% | ? | -20%
CCOCC(=O)Nc1ccc(S(=O)(=O)N2CCOCC2)cc1 | -2% | 11%[10 µM] | 10µM* | -1% | -1% | -10%
CCCCCCCn1ccc(=N)cc1 | -11% | -54% | 1% | 1.1µM* | -3% | ?
COc1cccc(-c2nnc3sc(C4CCCCC4)nn23)c1 | -2% | ? | ? | 2µM* | -28% | -9%
O=C(COC(=O)c1ccccc1F)Nc1cccnc1Cl | 1% | -22% | -1% | -13% | nt | nt
Cc1cccc(C)c1-n1nnnc1-c1cnccc1C(F)(F)F | 2% | -1%[10 µM] | 20µM* | 5%[9.22 µM] | nt | nt
Cn1c(=O)c2c(SCC(=O)NCC3CCCO3)nc(-c3cccc(F)c3)nc2n(C)c1=O (stereo not drawn) | nt | nt | nt | nt | nt | 12%[46 µM]
Cc1nc(NC(=O)/C=C/c2ccccc2)n[nH]1 | 0% | 6%[10 µM] | -6% | ? | -1% | ?
O=C(CSc1nc2ccccc2c(=O)n1Cc1ccc(C(=O)NC2CC2)cc1)NCc1ccco1 | 3% | -25% | -8% | 5% | 2.8µM* | ?
Fc1ccc(/C=N/n2c(-c3cccs3)n[nH]c2=S)cc1 | 2% | -9%[10 µM] | 14µM* | ? | 4µM* | 8%
CCOc1ccc(N2C(=O)CSC23CCCCC3)cc1 | -6% | -2% | ? | -6% | nt | 4%
CCOC(=O)c1cccc(NC(=O)c2cc(S(=O)(=O)N3CCCCCC3)cn2C)c1 | nt | nt | nt | nt | nt | 1%[46 µM]
CS(=O)(=O)N(Cc1ccc(C(=O)NCc2ccco2)cc1)c1ccccc1 | -1% | 5% | 8% | -12% | 28µM* | -10%
CCCCCCn1c(=O)[nH]c2nc3cc(N)ccc3nc2c1=O | -3% | -20%[10 µM] | -15% | ? | nt | 3%
CC(C)Cc1csc(NC(=O)c2ccc(Cl)cc2)c1C(=O)O | 6% | 11%[10 µM] | 25% | 22µM* | 18µM* | ?
CC(C)CC(=O)NC(=S)Nc1ccc(NC(=O)c2cccs2)cc1 | 0% | -11% | ? | 2% | 7.9µM* | -4%
Cc1cc(C)cc(OCC(=O)NNC(=O)C2CCCO2)c1 (stereo not drawn) | 1% | 14% | 6% | -10% | nt | ?
